Screens as filed in PubChem BioAssay.
Most compounds without a hit are left out; they make up all but 3.9% or so of the library.
GALC G270D up: enhancers of human galactocerebrosidase G270D mutant activity in cells; P54803; 145M-Twi-hGALC-G270D cells (Twitcher mouse brain line with human GALC G270D), HMU-beta-Gal fluorescence, 48 h; Potency, µM (series often up to 57.5 µM), actives largely listed as activators; hit rate 0.1% among 45,000; note: potency is the fitted concentration of half-maximal effect; 0% is about no effect; nearly all actives have a fitted effect of over 65% in size
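Fluorogenic HMU-b-Gal hydrolysis (0.1 mM final, pH 5.2 citrate-phosphate with 1 mg/mL sodium taurocholate; carbonate stop buffer) measures mutant GALC activity after compound treatment of live 145M-Twi Twitcher brain cells stably carrying human GALC-G270D, with wild-type GALC line alongside; activation sought.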
NTMT1 inh: NTMT1 methyltransferase inhibition. Q9BV86. NTMT1 MTase-Glo SAH luminescence, purified enzyme. Potency, µM (doses to about 114 µM), without a hit: at the top dose activity change, negative = inhibition, actives largely listed as inhibitors. hit rate 2.5% among 59,000. AID 1645870;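 note: potency is the fitted concentration of half-maximal effect; plate controls were DMSO vehicle for no effect and no enzyme for full effect; nearly all actives have a fitted effect of over 65% in size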
DRV1 agonist: activates human resolvin D1 receptor GPR32; O75388; CHO-K1 GPR32 beta-arrestin PathHunter luminescence, 90 min; zero percent set by DMSO-only wells; activation, % at 76.9 µM; hit rate 2.5% among 48,000;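 active = activation of at least 60% and not above a set upper limit, about 1 call in 100 departs from these limits; inconclusive = activation of 40% to 60%, or above that upper limit; inactive = activation under 40%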; note: 0% is about no effect
Target sequence (O75388 whole entry, looked up): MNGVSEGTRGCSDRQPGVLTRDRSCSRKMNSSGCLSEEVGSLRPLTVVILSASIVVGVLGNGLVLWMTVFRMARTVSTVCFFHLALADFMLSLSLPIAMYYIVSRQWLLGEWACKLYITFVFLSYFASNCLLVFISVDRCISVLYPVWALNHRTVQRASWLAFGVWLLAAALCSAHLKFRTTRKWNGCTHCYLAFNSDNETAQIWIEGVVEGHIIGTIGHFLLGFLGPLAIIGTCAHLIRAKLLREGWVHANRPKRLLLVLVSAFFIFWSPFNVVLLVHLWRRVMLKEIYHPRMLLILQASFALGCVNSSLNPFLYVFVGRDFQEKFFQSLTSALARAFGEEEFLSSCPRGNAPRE
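Readings come from a cell-based beta-arrestin complementation format: CHO-K1 GPR32 stable cells (2,500/well) treated 90 min with compounds, then beta-Gal substrate added for 1 h before chemiluminescence imaging.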
p53null 39C tox: selectivity test: cytotoxicity in p53 null cells, nonpermissive temperature; H1299 p53-null (neo) cells, 39C, ATPlite viability, 24 h; Potency, µM (top dose mostly 46.1 µM), for inactives: top-dose activity, negative = cell killing, most hits filed as cytotoxic; hit rate 0.97% among 55,000;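 note: potency is the fitted concentration of half-maximal effect; 0% = DMSO only and -100% = full killing by 100 µM tamoxifen; nearly all actives have a fitted effect of over 50% in size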
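Cells seeded at 600/well, 37C overnight. Compound added (up to 46 uM), plates shifted to 39C for 24 hr. ATPlite added, luminescence read after 20 min at room temperature.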
FH mod: Identification of activators of human fumarate hydratase by quantitative high-throughput screening; Potency, µM (highest dose often 79.9 µM), without a hit: top-dose activity change, negative = inhibition, usual class: inhibitors; Fumarate hydratase, mitochondrial (Homo sapiens), P07954; hit rate 0.22% among 54,000; FH coupled MDH/diaphorase resazurin fluorescence, 15 min; AID 1347055, 2019; note: potency is the fitted concentration of half-maximal effect; % is set by controls: 0 for no effect and ±100 for the full control effect; the screen sought activators but most active calls are inhibition curves; nearly all actives have a fitted effect of over 45% in size
p53null 32C tox: p53 null cell cytotoxicity, permissive temperature; H1299-neo p53 null cells, ATP luminescence, 24 h, 32C; Potency, µM (doses to about 46.1 µM), for inactives: top-dose activity change, negative = cytotoxicity, most hits filed as cytotoxic; hit rate 0.62% among 55,000; AID 903;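 note: potency is the fitted concentration of half-maximal effect; 0% = DMSO only and -100% = full killing by 100 µM tamoxifen; nearly all actives have a fitted effect of over 55% in size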
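Cytotoxicity: H1299-neo (no p53), 32C, 24 h treatment. Concentrations up to 46 uM. Readout cellular ATP, luminescence. Normalization to DMSO basal and tamoxifen 100 uM maximal kill.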
* marks the source's active call; other numbers are inactive results; i = inactive; u = inconclusive; x = no result shown; [ ] = dose if it differs, or a comment. Unless noted, calls come from the whole dose curve; as a rule, active = well fitted curve in the direction sought with a large enough effect; inconclusive = small, poorly fitted or top-dose-only effect, or another doubt; inactive = no such curve, though single readings can be large; an effect the other way counts as inactive or inconclusive.

SMILES | GALC G270D up | NTMT1 inh | DRV1 agonist | p53null 39C tox | FH mod | p53null 32C tox
Cc1ccc(-c2cc3ncc4c(n3n2)-c2ccccc2OC4)cc1 | i | 11% | -2 | x | 4% | x
Cc1ccc(OCCn2c(CCNC(=O)c3ccc([N+](=O)[O-])cc3)nc3ccccc32)cc1 | x | -15%[57.5 µM] | x | x | x | x
C[C@@H](CN1CCC(n2c(=O)[nH]c3cc(Cl)ccc32)CC1)NC(=O)c1ccc2ccccc2c1 | x | 1%[57.5 µM] | x | x | -12% | x
O=C(COc1ccc(Cl)cc1)OCc1cc(=O)n2nc(C3CCCCC3)sc2n1 | i | 13% | 12 | -5% | -11% | 8%
COC(=O)C[C@H]1C(C)(C)[C@H](OC(=O)C(C)C)[C@@]2(O)C(=O)[C@]1(C)C1CC[C@]3(C)C(CC(=O)O[C@H]3c3ccoc3)[C@]13O[C@@H]32 (stereo partly drawn) | x | 6%[12.6 µM] | x | x | 0%[20.6 µM] | x
Cn1cc(S(=O)(=O)CC(=O)Nc2ccc3c(c2)OCCO3)c2ccccc21 | x | x | x | 28µM* | x | u
COc1ccc(CNC(=O)C(=O)Nc2ccccc2OC)cc1 | i | 15% | -5 | -1% | -18% | -1%
COc1ccc(OC)c(CNC(=O)c2ccc3c(c2)c(C)c(C)n3C)c1 | i | 89µM* | -24 | 3% | -13% | 0%
COc1cc(C(N)=O)ccc1NC(=O)[C@@H]1N[C@@H](CC(C)(C)C)[C@@]2(C(=O)Nc3cc(Cl)ccc32)[C@H]1c1cccc(Cl)c1F | x | 5% | x | x | x | x
CC(C)c1nnc(NC(=O)c2nc(S(=O)(=O)Cc3ccccc3)ncc2Cl)s1 | i | 0% | -21 | u | -2% | u
C[n+]1ccc(-c2c3nc(c(-c4cc[n+](C)cc4)c4ccc([nH]4)c(-c4cc[n+](C)cc4)c4nc(c(-c5cc[n+](C)cc5)c5ccc2[nH]5)C=C4)C=C3)cc1 | x | 14µM* | x | x | 6% | x
COc1cc(OC)cc(C(=O)Nc2ccc3nc4c(c(Nc5ccc(OC)c(OC)c5)c3c2)CCCC4)c1 | i | -27% | 85* | u | -19% | u
CCOc1cc(/C=C(\C#N)C(=O)NCC2CCCO2)ccc1O (stereo not drawn) | i | -2% | -31 | 30% | -12% | 0%
COc1ccc(-c2nc3scc(CCNC(=O)c4cccc(Br)c4)n3n2)cc1 | i | 23% | 71* | -18% | -13% | -4%
CC(C)c1ccccc1-c1ncc(F)c(NCc2ccc(-n3ccnn3)cc2)n1 | x | 5% | x | x | x | x
COc1ccc(CNC(=O)Cn2c(=O)oc3cc(S(=O)(=O)N4CCCCCC4)ccc32)cc1 | i | 1% | 61* | 26% | -21% | -21%
O=C(COc1ccccc1Cl)Nc1nc2c(s1)CCCC2 | i | -2% | -21 | -17% | -20% | -8%
CC(=O)NCCc1nc2ccccc2n1CCCCOc1ccc(Cl)cc1 | i | -1% | 76* | 4% | -13% | -3%
CCN(CC)CCNC(=O)c1ccc(-c2nc(CN3CCc4ccccc43)c(C)o2)cc1 | i | -14% | 97* | -14% | -6% | 13%
CN(C(=O)c1cccc(Nc2ccc(-c3ccc4c(c3)OCCO4)nn2)c1)C1CCCCC1 | x | x | x | 13µM* | x | 11µM*
CC(=O)[C@]1(N)Cc2c(O)c3c(c(O)c2[C@@H](O[C@H]2C[C@H](O)[C@H](O)CO2)C1)C(=O)c1ccccc1C3=O | x | 10% | x | x | x | x
Cc1cc2oc(=O)c(CC(=O)O)c(C)c2c2occ(-c3ccccc3)c12 | i | 28µM* | 8 | -30% | -20% | u
Cc1ccc(C)c(N2CCN(C(=O)NCc3noc4ccccc34)CC2)c1 | i | -2% | -5 | -10% | -7% | -6%
